# Screens from PubChem BioAssay.
# Sampled rows, rich in hits. Any-hit rate of the full collection: about 27%.
# Cav32 inh = Cav3.2 calcium influx blockers – cell-based, Fluo-4 calcium fluorescence, FDSS, MLSMR library, primary screen. Cav3.2-expressing cells; hits give low values. B-score at 10 µM. 100,000 compounds, 4% hits;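 active means single-dose well whose peak fluorescence ratio is a statistical outlier from its plate by either plate-standardised score or position-corrected B-score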
# CYP2C19 activ = human CYP2C19 activators, primary screen, biochemical, luminescence. Cytochrome P450 2C19 (Homo sapiens), P33261. recombinant CYP2C19, luciferin-H EGE luminescence; hits give high values; 0 = fully inhibited enzyme, 1 = untreated enzyme. 96,000 tested, under 10 active. activation factor at 5 µM;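 active means activation factor of at least 2 at 5 µM in the primary screen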;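 further: 0 = wells with 2.5 mM tranylcypromine and 1 = vehicle-only wells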
# Target sequence (P33261 whole entry, looked up): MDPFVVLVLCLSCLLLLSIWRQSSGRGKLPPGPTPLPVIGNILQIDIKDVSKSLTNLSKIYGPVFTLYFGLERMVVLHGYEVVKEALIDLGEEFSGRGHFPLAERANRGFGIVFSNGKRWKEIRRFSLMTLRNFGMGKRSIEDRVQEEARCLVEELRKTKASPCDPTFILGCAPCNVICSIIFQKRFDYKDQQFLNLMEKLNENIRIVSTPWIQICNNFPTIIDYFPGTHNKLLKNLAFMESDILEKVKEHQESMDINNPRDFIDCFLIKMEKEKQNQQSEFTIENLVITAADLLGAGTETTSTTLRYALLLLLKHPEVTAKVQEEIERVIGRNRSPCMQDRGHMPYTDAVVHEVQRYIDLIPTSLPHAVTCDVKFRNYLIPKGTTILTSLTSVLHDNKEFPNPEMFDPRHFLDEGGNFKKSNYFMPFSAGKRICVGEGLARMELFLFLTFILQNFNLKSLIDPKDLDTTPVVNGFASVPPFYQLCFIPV
# CYP2C9 act = human CYP2C9 activators, primary screen, biochemical, luminescence; 96,000 compounds, 1.4% hits; recombinant CYP2C9, luciferin-H conversion; hits give high values; factor 1 = untreated enzyme, 0 = blocked; Cytochrome P450 2C9 (Homo sapiens), P11712; activation factor at 5 µM;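 active means activation factor of 2 or more for CYP2C9 at a 5 µM dose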;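 further: 0 = sulfaphenazole-blocked wells and 1 = vehicle-only wells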
# CYP2C9 inhib = blockers of cytochrome P450 2C9 activity – biochemical, luminescence, ADME assay, primary screen; AID 777, 2007; inhibition, % at 5 µM; 96,000 compounds, 20% hits; P11712; CYP2C9 Supersomes, luciferin-H conversion;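 active means blocking of liver enzyme CYP2C9 beyond about 50% at 5 µM, limit read from the data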
# CYP2C19 inh = blockers of cytochrome P450 2C19 activity – biochemical, luminescence, ADME assay, primary screen; 96,000 compounds, 21% hits; inhibition, % at 5 µM; P33261; CYP2C19 Supersomes, luciferin-H EGE luminescence, 30 min;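 active means CYP2C19 inhibition above a set limit at 5 µM in the primary screen, cut at about 50% in these data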;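 further: plate controls were negative control wells for no effect and 2.5 mM tranylcypromine positive control for full effect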
# The depositor's hits bear a star; / = no result shown.
SMILES,Cav32 inh,CYP2C19 activ,CYP2C9 act,CYP2C9 inhib,CYP2C19 inh
COc1ccc(NC(=O)C2CCCCN2N)cc1OCC(C)C (configuration not stated),0.87,0.1,0.6,36.7,93.7*
O=C(COC(=O)c1ccc2c(c1)OCO2)NCc1ccc2c(c1)OCO2,0.535,0.6,1.2,-23.1,39.5
CCC(Sc1nc2n[nH]c(C)c2c(=N)n1-c1cccc(Cl)c1C)C(=O)N(CC)CC (configuration not stated),0.294,1,0.4,59.2*,4.2
Cc1ccc(NC2=Nc3ccccc3CS2)cc1,-0.0927,0.5,0.9,13.2,51.2*
C=CCOc1ccc(Br)cc1/C=N/O,-3.89*,0.6,0.7,34.7,40.0
CCOC(=O)c1cc(C#N)c(Oc2ccccc2OC)nc1-c1ccccc1,-0.24,0.6,0.4,64.4*,42.4
Cc1ccc(N2C(=O)c3ccccc3C2Nc2cccnc2)nc1 (configuration not stated),0.0086,0.8,1,-0.7,16.3
CCOC(=O)Nc1ccccc1C(=O)N1CCOCC1,1.26,1,1,-4.8,1.5
COC(=O)c1cc(Br)c(=O)n(Cc2ccco2)c1,1.07,0.8,0.8,24.7,23.3
COc1ccccc1OC(=O)CN1C(=O)c2ccccc2C1=O,-0.574,1,1.2,-18.4,-1.8
Cc1occc1-c1nnc(SCC(=O)N2CCOCC2)n1CCc1ccccc1,1.88,1,1,-3.7,-4.9
Cc1cccc(C(=O)NC(=S)Nc2ccc(S(=O)(=O)N3CCCCC3)cc2)c1,-3.2,0.8,0.6,44.4,22.0
C=CCOc1cccc(C2c3c(oc4ccccc4c3=O)C(=O)N2c2ccccn2)c1 (configuration not stated),0.235,0.6,0.6,37.6,37.5
NC(=O)SCC(=O)Nc1ccc(Cl)c(Cl)c1,/,0.5,0.3,73.7*,46.2
O/N=C(\c1ccc(Cl)cc1Cl)c1ncc(C(F)(F)F)cc1Cl,-6.81*,0.1,0.3,74.5*,92.7*
CS(=O)(=O)N(CC(=O)N1CCN(c2ccccc2F)CC1)c1cccc(C(F)(F)F)c1,-2.51,0.9,1.7,-73.9,6.9
CCO[C@H]1OC(C(=O)NCc2ccccc2)=C[C@@H](C(C)(C)C)[C@@H]1CCCO,-0.124,/,/,/,/
Cc1ccccc1C(=O)NC(=S)Nc1ccc(S(=O)(=O)N(C)c2ccccc2)cc1,-4.29,0.1,0.2,81.9*,86.8*
C=CCN1C(=O)C(CC(=O)Nc2ccc(OC)cc2)N(Cc2ccco2)C1=S (configuration not stated),-0.19,0,0.5,48.0,95.7*
Cc1onc(-c2ccccc2)c1C(=O)NC(CC(=O)O)c1ccc(OC(C)C)cc1 (configuration not stated),0.00457,0.9,1.1,-5.3,7.9
Cc1c(C#N)c(N=CN(C)C)c(C(=O)c2ccccc2)n1-c1ccc(Br)cc1,-0.294,0.3,0.4,60.9*,73.1*
Cc1ccc(-n2c(SCC3CCCCO3)nnc2-c2ccco2)cc1 (configuration not stated),-2.02,0.9,0.4,57.8*,13.0
CCS(=O)(=O)N1CCC(NC(=O)c2cc(OC)cc(OC)c2)CC1,/,0.8,1,-0.6,17.2
CS(=O)(=O)N(CC(=O)N1CCCCC1)C1CCCCC1,0.0711,0.7,0.9,6.4,32.2
CC(=O)Nc1ccc(S(=O)(=O)N2CCSC2c2ccc(C)cc2)cc1 (configuration not stated),-4.24*,0.8,0.4,55.2*,19.8
SMILES,Cav32 inh,CYP2C19 activ,CYP2C9 act,CYP2C9 inhib,CYP2C19 inh
COCCSc1nnc(-c2cnccn2)o1,0.768,1.1,0.8,16.7,-5.1
CCOC(=O)C1=C(C)Nc2ncnn2C1c1cccs1 (configuration not stated),0.986,0.8,0.8,18.1,15.9
COc1ccc(C2CC(C(F)(F)F)n3ncc(C(=O)NCc4cccnc4)c3N2)cc1OC (configuration not stated),0.37,0.8,0.5,51.7*,19.5
COc1ccc(C2=CC(c3cc(OC)c(OC)c(OC)c3)NC(=S)N2)cc1 (configuration not stated),-2.37,0.3,0.1,94.0*,73.8*
Cn1c(SCC(=O)N2CCN(c3ccccc3)CC2)nnc1-c1c[nH]c2ccccc12,-0.649,0.5,0.8,15.7,54.3*
Cc1cccc(N(C(=O)CNC(=O)c2ccco2)C(C(=O)NC2CCCC2)c2cccnc2)c1 (configuration not stated),0.521,1.1,1,-4.9,-6.2
COc1cccc(NC(=O)N(Cc2ccco2)C(C)c2cccs2)c1 (configuration not stated),-2.32,0.6,0.7,33.4,39.2
CCOC(=O)C(NC(=O)c1ccc(F)cc1)(Nc1nnc(C)s1)C(F)(F)F (configuration not stated),0.451,0.9,1,-1.7,14.4
CCOC(=O)C1CCCCN1Cc1cccc(OC)c1OC (configuration not stated),-0.214,0.7,0.7,26.9,29.7
O=C(O)c1ccc(-c2ccco2)n1Cc1ccccc1,-0.28,0.8,0.3,71.0*,16.9
O=C(CC1CCCCC1)OCn1nnc2ccccc2c1=O,-0.572,0.3,0.6,37.8,69.3*
CC(C)C(=O)NC(C)C(c1cccs1)N1CCOCC1 (configuration not stated),0.0922,1,0.8,18.6,3.6
COc1cc2c(cc1OC)C(C(=O)NC1CC1)C1c3ccccc3CCN1C2=O (configuration not stated),-0.139,/,/,/,/
Cn1c(C(=O)O)c(CC(=O)Nc2ccccc2F)c2ccccc21,-0.459,0.4,0.1,93.0*,59.4*
O=C(NCC(c1ccc(F)cc1)N1CCOCC1)c1ccc(Br)o1 (configuration not stated),/,0.4,0.8,23.6,60.6*
NC(=O)CSc1nc(N)c2c3c(sc2n1)CCCCC3,1.38,0.3,0.7,34.7,66.8*
C=CCOC(=O)CCC(=O)Nc1cccc2ccccc12,0.00841,0.2,0.9,13.4,80.3*
Cc1cc(-c2c(C)[nH]n(-c3ccc(Cl)cc3)c2=O)n(-c2ccc(Cl)cc2)n1,0.399,0.9,0.4,60.2*,8.2
O=C(CC(c1ccccc1)c1ccccc1)OCn1nnc2ccccc2c1=O,-4.94*,0.2,0.1,94.7*,84.8*
COc1cccc(-c2nc(-c3ccccn3)no2)c1,0.147,0.2,0.6,39.3,75.2*
c1ccc2nc3c(cc2c1)CCCCCC3,-0.105,0.3,0.6,43.7,66.0*
